About 79,000 compounds went through this panel and 15% of them were active in at least one assay; those are over-represented in the sample as a whole. The source made the active and inactive calls. No stated cut-off is given here; in the data, active means growth inhibition above about 70%; inactive means the rest.
Key:
[1] = NCI Yeast Anticancer Drug Screen. Data for the rad52 strain (AID 147);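 further: 0% = growth of vehicle-treated control cultures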; conditions: S. cerevisiae rad52 mutant growth inhibition, stronger effect = higher value
In short: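 The repair-mutant yeast strain was incubated with compounds, then growth was read and inhibition derived relative to vehicle.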

[2] = NCI Yeast Anticancer Drug Screen. Data for the wt1 strain (AID 149);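 further: 0% = growth of vehicle-treated wt1 cultures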; conditions: S. cerevisiae wt1 strain (SPY 50644) growth inhibition, stronger effect = higher value
In short: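 Using yeast strain wt1, compound-induced growth inhibition was determined against vehicle-treated cultures.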

[3] = NCI Yeast Anticancer Drug Screen. Data for the rad50EPP+ strain (AID 151);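 further: 0% = growth of vehicle-treated control cultures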; conditions: S. cerevisiae rad50 mutant strain, stronger effect = higher value
In short: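 Vehicle-normalised growth inhibition; rad50EPP+ yeast strain, altered in DNA damage repair, compound-treated.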

[4] = NCI Yeast Anticancer Drug Screen. Data for the mgt1 strain (AID 153); conditions: S. cerevisiae mgt1 mutant growth inhibition, stronger effect = higher value
In short: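 Vehicle-normalized growth inhibition is determined in mgt1 yeast, a strain selected for a defined alteration in DNA repair or cell cycle control.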

[5] = NCI Yeast Anticancer Drug Screen. Data for the rad50 strain (AID 155);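 further: 0% = growth of vehicle-only cultures of the same strain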; conditions: S. cerevisiae rad50 strain growth inhibition, stronger effect = higher value
In short: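 Relative growth inhibition (compound vs vehicle) was measured in yeast with a defined repair-gene alteration.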

[6] = NCI Yeast Anticancer Drug Screen. Data for the mec2-1 strain (AID 157); conditions: S. cerevisiae mec2-1 strain, stronger effect = higher value
In short: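 Mutant yeast (mec2-1) grown with compound; growth inhibition relative to vehicle control reported.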

[7] = NCI Yeast Anticancer Drug Screen. Data for the rad14 strain (AID 159);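 further: 0% = growth of vehicle-treated control cultures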; conditions: S. cerevisiae rad14 strain growth inhibition, stronger effect = higher value
In short: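 Screen for anticancer potential: a yeast strain altered in DNA damage repair is grown with compound, and reduced growth is quantified against vehicle controls.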

[8] = NCI Yeast Anticancer Drug Screen. Data for the sgs1 mgt1 strain (AID 161);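 further: 0% = growth of cultures given vehicle only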; conditions: S. cerevisiae sgs1 mgt1 strain, stronger effect = higher value
In short: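 Percent growth inhibition was derived by comparing compound-exposed mutant yeast with vehicle-exposed cultures. The strain carries alterations in DNA damage repair.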

[9] = NCI Yeast Anticancer Drug Screen. Data for the CLN2oe strain (AID 163);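 further: 0% = growth of vehicle-only control cultures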; conditions: S. cerevisiae CLN2oe strain, stronger effect = higher value
In short: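 Compounds are applied to yeast harbouring a defined cell-cycle control change; reduced growth compared with vehicle-treated controls gives the value.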

[10] = NCI Yeast Anticancer Drug Screen. Data for the cln2 rad14 strain (AID 165);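 further: 0% = growth equal to vehicle treated cultures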; conditions: S. cerevisiae cln2 rad14 strain, stronger effect = higher value
In short: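 Readout is yeast growth inhibition versus vehicle-treated controls, using a strain with cln2 and rad14 alterations exposed to compound.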

[11] = NCI Yeast Anticancer Drug Screen. Data for the bub3 strain (AID 167); conditions: S. cerevisiae bub3 mutant strain, stronger effect = higher value
In short: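 Screening used yeast with an engineered genetic alteration affecting cell cycle control. Compound-exposed cultures were compared with vehicle cultures, and reduced growth was taken as inhibition.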

[12] = NCI Yeast Anticancer Drug Screen. Data for the wt2 strain (AID 169);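 further: 0% = growth of vehicle-treated yeast cultures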; conditions: S. cerevisiae wt2 strain growth inhibition, stronger effect = higher value
In short: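 Against vehicle-treated controls, the growth of yeast exposed to each compound was compared, and the inhibition was recorded.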

[13] = NCI Yeast Anticancer Drug Screen. Data for the mlh1 strain (AID 171);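 further: 0% = growth of vehicle-treated control cultures of the same strain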; conditions: S. cerevisiae mlh1 strain growth inhibition, stronger effect = higher value
In short: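 Measured: yeast growth. Reference: vehicle-treated controls. Organism: strain with a defined alteration affecting DNA damage repair or cell cycle control, treated with compound.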

[14] = NCI Yeast Anticancer Drug Screen. Data for the sgs1 strain (AID 173);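 further: 0% = growth of vehicle-only control cultures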; conditions: S. cerevisiae sgs1 mutant, stronger effect = higher value
In short: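 Each compound was added to cultures of the altered yeast strain. Growth was recorded, and inhibition was derived by comparison with vehicle controls.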

[15] = NCI Yeast Anticancer Drug Screen. Data for the mlh1 rad18 strain (AID 175); conditions: S. cerevisiae mlh1 rad18 strain growth inhibition, stronger effect = higher value
In short: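 Genetically defined yeast (DNA repair-deficient) exposed to compounds; growth inhibition determined relative to vehicle.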

[16] = NCI Yeast Anticancer Drug Screen. Data for the rad18 strain (AID 177); conditions: S. cerevisiae rad18 mutant growth inhibition, stronger effect = higher value
In short: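 Vehicle-treated cultures served as the baseline for scoring compound-induced growth inhibition in DNA-repair-mutant yeast.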

[17] = at 5.0 µM (retest, dose inferred, filed as 0.5)
[18] = at 50.0 µM (retest, dose inferred, filed as 5.0)

Measured: growth inhibition

COc1cc(/C=C2\NC(=O)N(/C=C3\C(=O)Oc4ccccc4C3=O)C2=O)ccc1O
active: [1]; at 33.0 µM 79% | [1]; at 100.0 µM 96% | [2]; at 100.0 µM 95% | [4]; at 100.0 µM 94% | [5]; at 33.0 µM 75% | [5]; [18] 95% | [5]; at 50.0 µM 88.4% | [5]; at 100.0 µM 95% | [6]; [18] 97% | [6]; at 50.0 µM 77.5% | [6]; at 100.0 µM 96% | [7]; at 100.0 µM 93% | [8]; [18] 92% | [8]; at 50.0 µM 93.9% | [9]; at 33.0 µM 86% | [9]; at 100.0 µM 96% | [10]; [18] 94% | [10]; at 50.0 µM 90% | [11]; [18] 90% | [11]; at 50.0 µM 90.8% | [11]; at 100.0 µM 93% | [12]; at 33.0 µM 87% | [12]; at 100.0 µM 98% | [13]; at 33.0 µM 82% | [13]; at 100.0 µM 96% | [14]; at 33.0 µM 89% | [14]; at 100.0 µM 97% | [15]; [18] 95% | [15]; at 50.0 µM 89.5% | [16]; at 33.0 µM 77% | [16]; at 100.0 µM 94%
inactive: [1]; at 1.2 µM -3% | [1]; at 3.7 µM 1% | [1]; at 11.0 µM 16% | [2]; at 1.2 µM 2% | [2]; at 3.7 µM 3% | [2]; at 11.0 µM 3% | [2]; at 33.0 µM 63% | [3]; at 1.2 µM -1% | [3]; at 3.7 µM -1% | [3]; at 11.0 µM 1% | [3]; at 33.0 µM 4% | [3]; at 100.0 µM 3% | [4]; at 1.2 µM -3% | [4]; at 3.7 µM -3% | [4]; at 11.0 µM 4% | [4]; at 33.0 µM 62% | [5]; at 1.2 µM -6% | [5]; at 3.7 µM -17% | [5]; [17] -1% | [5]; at 11.0 µM -9% | [6]; at 1.2 µM -1% | [6]; at 3.7 µM -3% | [6]; [17] -4% | [6]; at 11.0 µM 5% | [6]; at 33.0 µM 68% | [7]; at 1.2 µM -2% | [7]; at 3.7 µM -2% | [7]; at 11.0 µM 3% | [7]; at 33.0 µM 64% | [8]; [17] -11% | [9]; at 1.2 µM 0% | [9]; at 3.7 µM 1% | [9]; at 11.0 µM 15% | [10]; [17] 38% | [11]; at 1.2 µM -3% | [11]; at 3.7 µM -2% | [11]; [17] -16% | [11]; at 11.0 µM 1% | [11]; at 33.0 µM 69% | [12]; at 1.2 µM -1% | [12]; at 3.7 µM 0% | [12]; at 11.0 µM 7% | [13]; at 1.2 µM -1% | [13]; at 3.7 µM 0% | [13]; at 11.0 µM 6% | [14]; at 1.2 µM -1% | [14]; at 3.7 µM -1% | [14]; at 11.0 µM 14% | [15]; [17] 4% | [16]; at 1.2 µM -1% | [16]; at 3.7 µM -3% | [16]; at 11.0 µM -1%

CC1=C(C(=O)NCc2ccccc2)C(c2ccccc2)C(C(=O)NCc2ccccc2)=C(C)N1
inactive: [1]; at 1.2 µM -3% | [1]; at 3.7 µM -4% | [1]; at 11.0 µM -4% | [1]; at 33.0 µM -20% | [2]; at 1.2 µM 0% | [2]; at 3.7 µM -1% | [2]; at 11.0 µM -4% | [2]; at 33.0 µM 4% | [3]; at 1.2 µM -3% | [3]; at 3.7 µM -1% | [3]; at 11.0 µM 3% | [3]; at 33.0 µM 3% | [3]; at 100.0 µM 0% | [4]; at 1.2 µM -2% | [4]; at 3.7 µM -2% | [4]; at 11.0 µM -3% | [4]; at 33.0 µM 6% | [5]; at 1.2 µM -14% | [5]; at 3.7 µM 21% | [5]; [17] 2% | [5]; at 11.0 µM 22% | [5]; at 33.0 µM 36% | [6]; at 1.2 µM -1% | [6]; at 3.7 µM -4% | [6]; [17] 11% | [6]; at 11.0 µM -3% | [6]; at 33.0 µM 18% | [7]; at 1.2 µM 1% | [7]; at 3.7 µM 4% | [7]; at 11.0 µM 6% | [7]; at 33.0 µM 16% | [8]; [17] -1% | [9]; at 1.2 µM -5% | [9]; at 3.7 µM 1% | [9]; at 11.0 µM -2% | [9]; at 33.0 µM 4% | [9]; at 100.0 µM 63% | [10]; [17] -7% | [10]; [18] 51% | [10]; at 50.0 µM 11.4% | [11]; at 1.2 µM -1% | [11]; at 3.7 µM 1% | [11]; [17] 6% | [11]; at 11.0 µM 0% | [11]; at 33.0 µM 45% | [12]; at 1.2 µM -1% | [12]; at 3.7 µM 7% | [12]; at 11.0 µM -3% | [12]; at 33.0 µM 10% | [13]; at 1.2 µM -4% | [13]; at 3.7 µM -3% | [13]; at 11.0 µM -3% | [13]; at 33.0 µM 8% | [14]; at 1.2 µM -1% | [14]; at 3.7 µM -2% | [14]; at 11.0 µM 5% | [14]; at 33.0 µM 40% | [15]; [17] 4% | [16]; at 1.2 µM 2% | [16]; at 3.7 µM 3% | [16]; at 11.0 µM 7% | [16]; at 33.0 µM 60%
active: [1]; at 100.0 µM 85% | [2]; at 100.0 µM 89% | [4]; at 100.0 µM 97% | [5]; [18] 75% | [5]; at 50.0 µM 75.5% | [5]; at 100.0 µM 91% | [6]; [18] 81% | [6]; at 50.0 µM 93.3% | [6]; at 100.0 µM 94% | [7]; at 100.0 µM 92% | [8]; [18] 82% | [8]; at 50.0 µM 70.7% | [11]; [18] 84% | [11]; at 50.0 µM 87.8% | [11]; at 100.0 µM 94% | [12]; at 100.0 µM 91% | [13]; at 100.0 µM 96% | [14]; at 100.0 µM 93% | [15]; [18] 82% | [15]; at 50.0 µM 93.1% | [16]; at 100.0 µM 96%

— PubChem BioAssay (NCI)
